Measurements taken from PubChem BioAssay AID1159580 (chemical genetic matrix, 2015).
Hit rate of the full screen: of about 5,500 compounds, about 2,000 (36%) were called active. Roughly 18% stayed inconclusive and do not appear here. Rule as the data show it: active = normalized growth mostly below about 0.91 (no sharp cut-off); inconclusive = no clear call, values can overlap the other calls; inactive = mostly above about 0.92. Some of the results follow.

Assay: chemical genetic growth profiling, strain panel (AID 1159580);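 also: tested at 20 µM; growth read once vehicle control cultures reached saturation at 30 °C; 1 = growth at the plate median or of vehicle wells; lower values mean less growth of the strain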
Conditions: S. cerevisiae deletion strains, growth OD

Measured: normalized growth

O=C(Nc1cccc(C(F)(F)F)c1)c1cncc(C#Cc2ccccc2)c1
active: locus YHR030C, strain SLT2, stronger effect = lower value 0.847
inactive: locus YAR019C, strain CDC15, stronger effect = lower value 0.971 | locus YBL105C, strain PKC1, stronger effect = lower value 0.98 | locus YBR135W, strain CKS1, stronger effect = lower value 0.983 | locus YBR136W, strain MEC1, stronger effect = lower value 0.982 | locus YBR160W, strain CDC28, stronger effect = lower value 0.983 | locus YDL017W, strain CDC7, stronger effect = lower value 0.983 | locus YDL028C, strain MPS1, stronger effect = lower value 0.978 | locus YDL101C, strain DUN1, stronger effect = lower value 0.987 | locus YDL108W, strain KIN28, stronger effect = lower value 0.984 | locus YDL132W, strain cdc53, stronger effect = lower value 0.983 | locus YDL214C, strain PRR2, stronger effect = lower value 0.905 | locus YDR052C, strain DBF4, stronger effect = lower value 0.983 | locus YDR054C, strain cdc34, stronger effect = lower value 0.963 | locus YDR226W, strain ADK1, stronger effect = lower value 0.973 | locus YDR477W, strain SNF1, stronger effect = lower value 0.929 | locus YER123W, strain YCK3, stronger effect = lower value 0.809 | locus YER133W, strain GLC7, stronger effect = lower value 0.936 | locus YFL009W, strain cdc4, stronger effect = lower value 0.968 | locus YFL029C, strain CAK1, stronger effect = lower value 0.97 | locus YFR003C, strain YPI1, stronger effect = lower value 0.983 | locus YFR019W, strain FAB1, stronger effect = lower value 0.862 | locus YFR028C, strain CDC14, stronger effect = lower value 0.969 | locus YGR040W, strain KSS1, stronger effect = lower value 0.89 | locus YGR052W, strain FMP48, stronger effect = lower value 0.977 | locus YGR092W, strain DBF2, stronger effect = lower value 0.826 | locus YHR079C, strain IRE1, stronger effect = lower value 0.854 | locus YHR082C, strain KSP1, stronger effect = lower value 0.905 | locus YHR205W, strain SCH9, stronger effect = lower value 0.776 | locus YIL147C, strain SLN1, stronger effect = lower value 0.98 | locus YJL095W, strain BCK1, stronger effect = lower value 0.903 | locus YJL128C, strain PBS2, stronger effect = lower value 0.978 | locus YJL157C, strain FAR1, stronger effect = lower value 0.878 | locus YJR016C, strain ILV3, stronger effect = lower value 0.983 | locus YJR066W, strain TOR1 (second series), stronger effect = lower value 0.905 | locus YJR066W, strain TOR1, stronger effect = lower value 0.865 | locus YKL048C, strain ELM1, stronger effect = lower value 0.877 | locus YKL067W, strain YNK1, stronger effect = lower value 0.901 | locus YKL101W, strain HSL1, stronger effect = lower value 0.883 | locus YKL193C, strain SDS22, stronger effect = lower value 0.982 | locus YKL203C, strain TOR2, stronger effect = lower value 0.937 | locus YLR113W, strain HOG1, stronger effect = lower value 0.902 | locus YLR133W, strain CKI1, stronger effect = lower value 0.868 | locus YLR403W, strain SFP1, stronger effect = lower value 0.843 | locus YML070W, strain DAK1, stronger effect = lower value 0.914 | locus YMR001C, strain CDC5, stronger effect = lower value 0.98 | locus YMR205C, strain PFK2 (second series), stronger effect = lower value 0.935 | locus YMR277W, strain FCP1, stronger effect = lower value 0.975 | locus YNL006W, strain LST8, stronger effect = lower value 0.981 | locus YNL020C, strain ARK1, stronger effect = lower value 0.853 | locus YNL161W, strain CBK1, stronger effect = lower value 0.985 | locus YNL183C, strain NPR1, stronger effect = lower value 0.919 | locus YNL207W, strain RIO2, stronger effect = lower value 0.99 | locus YNL222W, strain SSU72, stronger effect = lower value 0.978 | locus YNL307C, strain MCK1 (second series), stronger effect = lower value 0.77 | locus YOL078W, strain AVO1, stronger effect = lower value 0.977 | locus YOL136C, strain PFK27, stronger effect = lower value 0.899 | locus YOR061W, strain CKA2, stronger effect = lower value 0.875 | locus YOR119C, strain RIO1, stronger effect = lower value 0.977 | locus YOR231W, strain MKK1, stronger effect = lower value 0.915 | locus YOR329C, strain SCD5, stronger effect = lower value 0.981 | locus YPL031C, strain PHO85, stronger effect = lower value 0.916 | locus YPL153C, strain RAD53, stronger effect = lower value 0.921 | locus YPL204W, strain HRR25, stronger effect = lower value 0.883 | locus YPL209C, strain IPL1, stronger effect = lower value 0.988 | locus YPL256C, strain CLN2, stronger effect = lower value 0.897 | locus YPR025C, strain CCL1, stronger effect = lower value 0.977 | locus YPR106W, strain ISR1, stronger effect = lower value 0.977 | locus YPR111W, strain DBF20, stronger effect = lower value 0.964 | strain NNK1, stronger effect = lower value 0.974 | strain TSCII, stronger effect = lower value 0.989
